From PubChem BioAssay AID463 (The Scripps Research Institute Molecular Screening Center, 2006)
Among all 56,000 compounds or so, about 710 (1.3%) were called active. What follows is part of a selection rich in actives, with near analogues and random picks from the rest. Unmarked numbers belong to inactive results.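 Rule for the calls: active = inhibition above the mean inhibition of all tested compounds plus 3 SD (cut at about 28% in these data); inactive = the rest.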

Experiment: cytotoxicity toward Jurkat T cells, primary screen, cytotoxicity control, cell-based, Jurkat E6.1, 60K MLSMR library (AID 463)
Conditions: Jurkat E6.1 viability, ATP luminescence, 48 h; at 4 µM; active compounds read high

Structure (SMILES) | inhibition
Cc1cc(/C=N/n2cnnc2)c(C)n1-c1ccc2ncccc2c1 | 1%
N#Cc1nc(-c2ccc(OCc3ccccc3)cc2)oc1NCCCN1CCOCC1 | -3.2%
Cc1ccc(S(=O)(=O)N2CCCC2CO)cc1 (configuration not stated) | -3.1%
CCc1nnc(NC(=O)C2CCCN2S(=O)(=O)c2ccccc2)s1 (configuration not stated) | 2.3%
COc1cccc(OC)c1C(=O)Nc1nnc(C(C)C)s1 | 5.1%
CCOc1cc(C(=O)N2CCc3cc(OC)c(OC)cc3C2)ccc1OC(F)F | 98.3% (active)
O=C(CS(=O)(=O)c1cn(Cc2ccc(Cl)cc2)c2ccccc12)N1CCOCC1 | 5.9%
CCOc1ccc(Cn2nnc(C(=O)Nc3ccc(OC)cc3OC)c2N)cc1 | -5.8%
CC(C)OCCCNc1ncnc2c1[nH]c1ccc(F)cc12 | 87.6% (active)
COc1ccc(OC)c(N=Cc2c(O)[nH]c3ccccc23)c1 | -1%
CCOc1ccc(-c2nnc(-c3ccco3)o2)cc1 | 8.6%
O=C(CSc1nnc(-c2cccs2)n1-c1ccccc1)NCc1ccco1 | -1.7%
COc1ccc(N(Cc2cc3cc(OC)ccc3[nH]c2=O)S(C)(=O)=O)cc1 | 8.7%
COc1ccc(N2C(=O)C3CCCN3C2c2cccs2)cc1 (configuration not stated) | -7.9%
C=CCn1c(CSc2nc3ccccc3s2)nnc1SCC(=O)NCc1ccco1 | 0.8%
COc1ccc(C(c2nnnn2C2CCCCC2)N2CCN(c3ccccc3F)CC2)cc1 (configuration not stated) | -5.7%
O=C(O)Cc1ccc(NC(=O)C2CCCCC2C(=O)O)cc1 (configuration not stated) | -4.1%
CN(Cc1ccccc1)C(=O)CCNC(=O)Cn1cnc2ccccc2c1=O | 7.8%
O=C(Nc1ccc(S(=O)(=O)N2CCCC2)cc1Cl)C1=COCCO1 | 10.5%
Cc1ccccc1Cn1c(=O)[nH]c2ccccc21 | 5.4%
CCOc1ccc(-c2nnc3ccc(SC)nn23)cc1 | 0.4%

Structure (SMILES) | inhibition
COc1ccc(CCN2C(=O)c3[nH]nc(-c4ccccc4O)c3C2c2ccc(C)cc2)cc1OC (configuration not stated) | 11.1%
CC(C)Oc1ccc(C(=O)Nc2cc(=O)n(C)c(=O)n2C)cc1 | 2.6%
NC(=O)CSC1=Nc2ccccc2C2=NC(CCC(=O)NCc3ccc(F)cc3)C(=O)N12 (configuration not stated) | 4.5%
O=C(Nc1ccc2c(c1)OCCO2)c1ccncc1 | 3.8%
Cc1cccc(NC(=O)c2ccccc2NC(=O)C(C)(C)C)n1 | 2.6%
Cn1c(CN2CCOCC2)nc2cc(NC(=O)c3ccc(Cl)cc3)ccc21 | 86.9% (active)
CCOc1cc(N2CCOCC2)c(OCC)cc1NC(=O)COc1cccc2cccnc12 | 37.5% (active)
CCOC(=O)CNC(=O)CSc1nnnn1-c1cc(C)ccc1C | -1.2%
Cc1oc(C)c(C(=O)NCCCC(=O)O)c1C(=O)NCCCC(=O)O | -3.9%
CCCOC(=O)c1[nH]c2c(c1C)C(=O)CC(c1cc(OC)c(OC)c(OC)c1)C2 (configuration not stated) | 45.9% (active)
CCN(CC)C(=O)CSc1nnc(-c2ccc(S(=O)(=O)NCc3ccccc3Cl)cc2)o1 | -7.3%
Cc1cc(C)nc(NC(=O)C(C)N2C(=O)c3ccccc3C2=O)n1 (configuration not stated) | -2.7%
CCOc1cccc(-n2nnnc2-c2ccc(OC)cc2)c1 | 86.8% (active)
CCOC(=O)c1cnc(-n2nc(C)cc2C)nc1Nc1cccc(C(C)=O)c1 | 2.3%
CC1CCCN(Cc2nc3c(c(=O)n(C)c(=O)n3C)n2CC(=O)c2ccccc2)C1 (configuration not stated) | 4.9%
COc1ccc(OCc2cccc(C(=O)N3CCCC3)c2)cc1 | -5.2%
O=C1N(Cc2ccc3c(c2)OCO3)c2ccccc2C1(O)c1c[nH]c2ccccc12 (configuration not stated) | -8.9%
CCOCCCNC(=O)Cc1cc(=O)[nH]c(=O)[nH]1 | -4.5%
CCOC(=O)N1CCN(S(=O)(=O)c2ccc(C(=O)Nc3ccc(F)cc3F)cc2)CC1 | 84.2% (active)
Cc1ccc2[nH]c(=O)c(COC(=O)c3ccccn3)cc2c1 | -6.3%
CC(=O)Nc1ccc(S(=O)(=O)Nc2cccc(NC(=O)C(C)(C)C)c2)cc1 | 7.9%

Structure (SMILES) | inhibition
CCC(=O)Nc1ccc2c(c1)nc(CCN1CCN(C)CC1)n2C | 7.5%
O=C(CC1N=C2c3ccccc3N=C(SCc3ccccc3Cl)N2C1=O)NCc1ccco1 (configuration not stated) | 8%
CCC(=NC1CC(C)(C)NC(C)(C)C1)C1=C(O)CC(C)(C)CC1=O | -4.2%
CC1(C)CC(=O)C(C=NCCC2=CCCCC2)=C(O)C1 | 2%
CCOC(=O)c1cnc(SCC(=O)NCc2ccco2)nc1N | -0.1%
CCOc1ccc2nc(SC(CC)C(=O)Nc3cc(C)on3)sc2c1 (configuration not stated) | 1%
Cc1nnc(NC(=O)CSc2nccn2-c2cccc(C)c2C)s1 | 71.5% (active)
COC(=O)c1[nH]c2ccccc2c1NS(=O)(=O)c1ccc(OC)cc1OC | -1.9%
Cc1cc(C)n(-c2ccc(Cl)c(C(=O)O)n2)n1 | -4.6%
Cc1nc(CNS(=O)(=O)c2ccc(Oc3ccccc3)cc2)cs1 | 35.6% (active)
CCC(c1nnnn1Cc1ccccc1)N(Cc1cc2cc(OC)ccc2[nH]c1=O)CC1CCCO1 (configuration not stated) | -4.6%
COCCNCCOCCOc1cccc(OC)c1 | 5.4%
COc1c(C)cccc1C(=O)Nc1cc(Cl)ccc1N1CCOCC1 | -1%
O=C(Oc1cccnc1)c1cc2ccccc2oc1=O | 4.5%
COc1ccc(C2=NOC(C(=O)NCc3ccco3)C2)cc1OC (configuration not stated) | 85.8% (active)
COc1ccc(OC)c2c1sc(=NC(=O)CN1C(=O)CCC1=O)n2C | 1.4%
COc1ccc(Cn2nnc3c(=O)[nH]c(C4CCN(C(=O)c5ccccc5Cl)CC4)nc32)cc1 | -2.8%
CC(Nc1nc(N2CCCC2)nc2ccccc12)c1ccccc1 (configuration not stated) | 4.2%
COc1ccc(CCNS(=O)(=O)c2ccc(C(=O)NCc3ccco3)cc2)cc1OC | 0.2%
Cc1cccc(-n2c(N)c(C(=O)N3CCN(C)CC3)sc2=S)c1 | 2.6%
CCOC(=O)C1=C(C)NC(C)=C(C(=O)OCC)C1C1=COCCO1 | -5.9%

Structure (SMILES) | inhibition
O=C(CSc1nc2c(cnn2-c2ccc(F)cc2)c(=O)[nH]1)N1CCCCCC1 | 2.5%
CCOC(=O)CCc1c(C)c2ccc(OCc3nn[nH]n3)c(C)c2oc1=O | -2.2%
COc1ccc(C(=O)Nc2ccc3c(c2)OCO3)cc1OC | 16.3%
Cc1cc(C)nc(NC(=O)Nc2ccccc2C(F)(F)F)n1 | 45.2% (active)
CC(=O)Oc1ccc2c(C)c(CC(C)O)c(=O)oc2c1 (configuration not stated) | -1.3%
CC(C)CNC(=O)c1cc(-c2ccc(Br)cc2)on1 | 1.8%
Cc1nnc(SCc2ccc(C(=O)c3ccc(Cl)cc3)o2)n1-c1ccccc1 | 2.9%
CCN(CC)S(=O)(=O)c1cccc(C(=O)Nc2ccccc2)c1 | 29.7% (active)
COC(=O)CSC1=C(C#N)C(c2ccccc2OC)C(C(=O)OC)C(=O)N1 (configuration not stated) | 5.3%
O=C(c1cccc(C(=O)N2CCN(c3ccc(F)cc3)CC2)c1)N1CCN(c2ccc(F)cc2)CC1 | 37.4% (active)
CN(C)S(=O)(=O)c1cccc(C(=O)Nc2cccnc2)c1 | -3%
Cc1oc(-c2ccccc2F)nc1CS(=O)(=O)CC(=O)NCCCN(C)C1CCCCC1 | 5%
Cc1ccc(C2c3c(oc4ccc(C)cc4c3=O)C(=O)N2CCCN2CCOCC2)cc1 (configuration not stated) | 3.9%
COc1ccc(-c2cc(C(F)(F)F)n3nc(C(=O)N4CCOCC4)c(Cl)c3n2)cc1 | -9.2%
COc1ccc(Br)cc1S(=O)(=O)N1CCN=C1C | 2.5%
COc1ccc(C)c(Cn2c(-c3nonc3N)nc3ccccc32)c1 | 75.3% (active)
CCOC(=O)Cc1csc(NC(=O)CN(C)S(=O)(=O)c2ccc3c(c2)CCC(=O)N3)n1 | -0.9%
CC(=O)OC(C(=O)NCCc1ccccc1)c1cccnc1 (configuration not stated) | -5.8%
CCCc1[nH]nc2c1C(c1ccc(Br)s1)C(C#N)=C(N)O2 (configuration not stated) | 29.4% (active)
